Results taken from PubChem BioAssay AID1159580 (chemical genetic matrix, 2015).
Out of some 5,500 compounds screened, about 2,000 (36%) were called active. Roughly 18% stayed inconclusive and do not appear here. Rule as the data show it: active = normalized growth mostly below about 0.91 (no sharp cut-off); inconclusive = no clear call, values can overlap the other calls; inactive = mostly above about 0.92. This is one part of the list.

Assay: chemical genetic growth profiling, strain panel (AID 1159580);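 also: tested at 20 µM; growth read once vehicle control cultures reached saturation at 30 °C; 1 = growth at the plate median or of vehicle wells; lower values mean less growth of the strain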
Conditions: S. cerevisiae deletion strains, growth OD
[1] = locus YHR030C, strain SLT2, active compounds read low
[2] = locus YHR079C, strain IRE1, active compounds read low
[3] = locus YJL095W, strain BCK1, active compounds read low
[4] = locus YJR066W, strain TOR1, active compounds read low
[5] = locus YLR113W, strain HOG1, active compounds read low
[6] = locus YNL183C, strain NPR1, active compounds read low
[7] = locus YOR231W, strain MKK1, active compounds read low
[8] = locus YPL256C, strain CLN2, active compounds read low
[9] = locus YDL101C, strain DUN1, active compounds read low
[10] = locus YAL013W, strain DEP1, active compounds read low
[11] = locus YBR229C, strain ROT2, active compounds read low
[12] = locus YDL134C, strain PPH21, active compounds read low
[13] = locus YDR150W, strain NUM1, active compounds read low
[14] = locus YEL061C, strain CIN8, active compounds read low
[15] = locus YGR078C, strain PAC10, active compounds read low
[16] = locus YHR087W, strain rtc3, active compounds read low
[17] = locus YJR043C, strain POL32, active compounds read low
[18] = locus YJR075W, strain HOC1, active compounds read low
[19] = locus YLR039C, strain RIC1, active compounds read low
[20] = locus YLR058C, strain SHM2 (second series), active compounds read low
[21] = locus YLR085C, strain ARP6, active compounds read low
[22] = locus YLR262C, strain YPT6, active compounds read low
[23] = locus YML094W, strain GIM5, active compounds read low
[24] = locus YMR219W, strain ESC1, active compounds read low
[25] = locus YNL153C, strain GIM3, active compounds read low
[26] = locus YNL298W, strain CLA4 (second series), active compounds read low
[27] = locus YNL322C, strain KRE1, active compounds read low
[28] = locus YNR030W, strain Alg12, active compounds read low
[29] = locus YOL006C, strain TOP1, active compounds read low
[30] = locus YPL055C, strain LGE1, active compounds read low
[31] = locus YPL241C, strain CIN2, active compounds read low
[32] = locus YPR135W, strain CTF4, active compounds read low

Measured: normalized growth

OC[C@H]1O[C@H](OC[C@H]2O[C@@H](O)[C@H](O)[C@@H](O)[C@@H]2O)[C@H](O)[C@@H](O)[C@H]1O
inactive: [1] 1.05 | [2] 1.03 | [3] 1.05 | [4] 0.982 | [5] 1.01 | [6] 0.997 | [7] 1.04 | [8] 1.06

N#CC(C#N)=C/C=C(/Sc1nc2ccccc2s1)c1ccc(Br)cc1
active: locus YAR019C, strain CDC15, active compounds read low 0.148 | locus YBL105C, strain PKC1, active compounds read low 0.157 | locus YBR135W, strain CKS1, active compounds read low 0.189 | locus YBR136W, strain MEC1, active compounds read low 0.206 | locus YBR160W, strain CDC28, active compounds read low 0.22 | locus YDL017W, strain CDC7, active compounds read low 0.207 | locus YDL028C, strain MPS1, active compounds read low 0.28 | [9] 0.338 | locus YDL108W, strain KIN28, active compounds read low 0.289 | locus YDL132W, strain cdc53, active compounds read low 0.299 | locus YDL214C, strain PRR2, active compounds read low 0.144 | locus YDR052C, strain DBF4, active compounds read low 0.695 | locus YDR054C, strain cdc34, active compounds read low 0.145 | locus YDR226W, strain ADK1, active compounds read low 0.28 | locus YDR477W, strain SNF1, active compounds read low 0.144 | locus YER123W, strain YCK3, active compounds read low 0.217 | locus YER133W, strain GLC7, active compounds read low 0.168 | locus YFL009W, strain cdc4, active compounds read low 0.317 | locus YFL029C, strain CAK1, active compounds read low 0.153 | locus YFR003C, strain YPI1, active compounds read low 0.253 | locus YFR019W, strain FAB1, active compounds read low 0.146 | locus YFR028C, strain CDC14, active compounds read low 0.187 | locus YGR040W, strain KSS1, active compounds read low 0.156 | locus YGR052W, strain FMP48, active compounds read low 0.167 | locus YGR092W, strain DBF2, active compounds read low 0.155 | [1] 0.124 | [2] 0.17 | locus YHR082C, strain KSP1, active compounds read low 0.163 | locus YHR205W, strain SCH9, active compounds read low 0.0272 | locus YIL147C, strain SLN1, active compounds read low 0.215 | [3] 0.116 | locus YJL128C, strain PBS2, active compounds read low 0.391 | locus YJL157C, strain FAR1, active compounds read low 0.118 | locus YJR016C, strain ILV3, active compounds read low 0.176 | locus YJR066W, strain TOR1 (second series), active compounds read low 0.114 | [4] 0.156 | locus YKL048C, strain ELM1, active compounds read low 0.322 | locus YKL067W, strain YNK1, active compounds read low 0.137 | locus YKL101W, strain HSL1, active compounds read low 0.175 | locus YKL193C, strain SDS22, active compounds read low 0.155 | locus YKL203C, strain TOR2, active compounds read low 0.158 | [5] 0.218 | locus YLR133W, strain CKI1, active compounds read low 0.149 | locus YLR403W, strain SFP1, active compounds read low 0.0212 | locus YML070W, strain DAK1, active compounds read low 0.172 | locus YMR001C, strain CDC5, active compounds read low 0.126 | locus YMR205C, strain PFK2 (second series), active compounds read low 0.138 | locus YMR277W, strain FCP1, active compounds read low 0.144 | locus YNL006W, strain LST8, active compounds read low 0.13 | locus YNL020C, strain ARK1, active compounds read low 0.142 | locus YNL161W, strain CBK1, active compounds read low 0.164 | [6] 0.153 | locus YNL207W, strain RIO2, active compounds read low 0.21 | locus YNL222W, strain SSU72, active compounds read low 0.177 | locus YNL307C, strain MCK1 (second series), active compounds read low 0.137 | locus YOL078W, strain AVO1, active compounds read low 0.154 | locus YOL136C, strain PFK27, active compounds read low 0.161 | locus YOR061W, strain CKA2, active compounds read low 0.174 | locus YOR119C, strain RIO1, active compounds read low 0.155 | [7] 0.171 | locus YOR329C, strain SCD5, active compounds read low 0.164 | locus YPL031C, strain PHO85, active compounds read low 0.135 | locus YPL153C, strain RAD53, active compounds read low 0.133 | locus YPL204W, strain HRR25, active compounds read low 0.142 | locus YPL209C, strain IPL1, active compounds read low 0.159 | [8] 0.216 | locus YPR025C, strain CCL1, active compounds read low 0.181 | strain NNK1, active compounds read low 0.304 | strain TSCII, active compounds read low 0.157

CC(C)(O/N=C(/C(=O)N[C@@H]1C(=O)N2C(C(=O)[O-])=C(C[n+]3ccccc3)CSC12)c1csc(N)n1)C(=O)O (some centres undefined)
inactive: [1] 1.02 | [2] 1.02 | [3] 1.01 | [4] 0.95 | [5] 1.05 | [6] 0.962 | [7] 1.02 | [8] 1.03

COc1cc(C2N=C(c3ccc(Cl)cc3)SC(c3ccc(Cl)cc3)=N2)cc(OC)c1OC
inactive: [10] 1 | [11] 1.01 | [9] 1.02 | [12] 1.03 | [13] 1.02 | [14] 0.997 | [15] 1.01 | [1] 0.991 | [16] 1.02 | [17] 1.03 | [18] 0.991 | [19] 1.02 | [20] 1.04 | [21] 1 | [22] 1.03 | [23] 1 | [24] 1 | locus YMR263W, strain SAP30, active compounds read low 0.949 | [25] 1.01 | [26] 1.02 | [27] 1 | [28] 1.03 | [29] 0.891 | [30] 0.974 | [31] 1.01 | [32] 1.09

COc1ccc(-c2c(C)nc3ccc(Cl)cc3c2-c2ccccc2)cc1OC
inactive: [11] 0.937 | [9] 0.945 | [13] 0.861 | [14] 0.949 | [15] 0.935 | [1] 0.759 | [16] 0.913 | [17] 0.977 | locus YKL190W, strain CNB1, active compounds read low 0.98 | [19] 0.821 | [20] 0.986 | [21] 0.785 | [22] 0.948 | [23] 0.933 | [24] 0.947 | locus YNL128W, strain TEP1, active compounds read low 1.01 | [25] 0.972 | [26] 1 | [27] 0.98 | [28] 0.889 | [29] 0.817 | [30] 0.798 | [32] 0.754
active: [10] 0.91 | [12] 0.914 | [18] 0.819 | locus YMR307W, strain GAS1, active compounds read low 0.546 | [31] 0.85
